Potency and outcome data for eleven compounds are collected here from PubChem BioAssay (Tox21).

A short description of experiment [1]: qHTS assay to identify small molecule agonists of the RXR signaling pathway - cell viability counter screen (AID 1159529).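 Note: HEK 293T cells carrying an RXR-alpha UAS beta-lactamase reporter; series mostly up to about 77 µM; nearly all actives have a fitted effect of over 50% in size.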 In short, it runs like this:
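Tox21 10K compounds were tested for cytotoxicity against GeneBLAzer RXR-alpha HEK 293T cells grown in 2% charcoal-stripped FBS. Exposure lasted 16 hr at 37 C, 5% CO2; viability read by CellTiter-Glo luminescence.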
(qHTS replaces the single test concentration by a dilution series.)

Experiment [2] in a line: qHTS assay to identify small molecule antagonists of the retinoid acid receptor (RAR) signaling pathway - cell viability counter screen (AID 1159551). Note: nearly all actives have a fitted effect of over 35% in size. In outline: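 In this counter screen, the RARE-luciferase line C3RL4 was exposed for 6 h at 37 C and 5% CO2 to compounds with retinol at 1 uM final. Cellular ATP, read by luminescence, served as the viability measure.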
A short description of experiment [3]: qHTS assay to identify small molecule antagonists of the retinoic acid receptor (RAR) signaling pathway (AID 1159552; note: nearly all actives have a fitted effect of over 50% in size). In outline: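 Overnight-plated C3RL4 reporter cells get compound, then retinol to 1 uM final; plates sit 6 hr at 37 C, 5% CO2. A luciferase reagent is added and light output recorded after 30 min at room temperature.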
The nature of experiment [4]: qHTS assay to identify small molecule agonists of the retinoic acid receptor (RAR) signaling pathway (AID 1159553). Note: potency is the fitted concentration of half-maximal effect. In short, it runs like this:
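In this cell-based screen, 1,000 C3RL4 cells per well were cultured overnight, dosed with test chemicals in DMSO for 6 hr, and assessed for RARE luciferase luminescence.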

A short description of experiment [5]: qHTS assay to identify small molecule antagonists of the estrogen related receptor (ERR) signaling pathway from Tox21 library - cell viability counter screen (AID 1224834). Note: nearly all actives have a fitted effect of over 30% in size. In short, it runs like this:
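Counter screen run in ERR cells (2,000 cells/well): cells pre-incubated 6 h, then treated with compounds for 17.5 h at 37 C. Fluorescence was read 30 min after CellTiter-Fluor addition.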

Experiment [6] deals with Luciferin 4-monooxygenase (Photinus pyralis) (UniProt P08659). As to the kind of experiment: qHTS assay to identify small molecule inhibitors of firefly luciferase (AID 1224835). Note: series mostly up to about 120 µM; nearly all actives have a fitted effect of over 25% in size. In outline:
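Biochemical qHTS: compounds run as interplate titrations against purified firefly enzyme, with D-luciferin and ATP each at its KM concentration. Light output recorded by CCD imaging.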

A short description of experiment [7]: qHTS assay to identify small molecule agonists of the constitutive androstane receptor (CAR) signaling pathway - cell viability counter screen (AID 1224836). Note: series mostly up to about 92 µM; nearly all actives have a fitted effect of over 45% in size. In outline:
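Fluorescence from CellTiter-Fluor indicates live cells after 23 h exposure. The human hepatoma line expresses hCAR and a CYP2B6-2.2kb reporter. Incubation medium contains 0.75 uM PK11195 (final).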

Experiment [8] is described as follows: qHTS assay to identify small molecule antagonists of the constitutive androstane receptor (CAR) signaling pathway - cell viability counter screen (AID 1224837). Note: series mostly up to about 92 µM; nearly all actives have a fitted effect of over 45% in size. In short, it runs like this:
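CITCO at 50 nM final was added alongside compounds (15 concentrations) to double-stable hCAR/CYP2B6-2.2kb HepG2 cells. Following 23 hr at 37 C, cell viability was quantified by CellTiter-Fluor fluorescence intensity.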

Experiment [9] deals with Nuclear receptor subfamily 1 group I member 3 (Homo sapiens) (UniProt Q14994). Description: qHTS assay to identify small molecule antagonists of the constitutive androstane receptor (CAR) signaling pathway (AID 1224838). Note: nearly all actives have a fitted effect of over 40% in size. In short, it runs like this:
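Inhibition of CITCO-driven (50 nM final) CYP2B6 reporter expression is measured in HepG2 cells stably carrying hCAR. Fifteen compound concentrations are applied for 24 h at 37 C, followed by luciferase luminescence.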

For experiment [10] the target is unchanged. Description: qHTS assay to identify small molecule agonists of the constitutive androstane receptor (CAR) signaling pathway (AID 1224839). Note: series mostly up to about 92 µM; nearly all actives have a fitted effect of over 15% in size. In outline: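 Stable hCAR/CYP2B6-2.2kb HepG2 line in DMEM with 10% FBS; compounds (15 concentrations) and 0.75 uM PK11195 final, 24 h at 37 C/5% CO2, then ONE-Glo luminescence after 30 min.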
Experiment [11] is described as follows: qHTS assay to identify small molecule antagonists of the estrogen related receptor signaling pathway with the pleiotropic PPARgamma coactivator (PGC) from Tox21 10K library - cell viability counter screen (AID 1224840; active = well fitted cell-killing curve with a large enough effect in the repeat runs, not every such curve was filed as active; note: nearly all actives have a fitted effect of over 40% in size). In outline:
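Readout: fluorescence intensity from CellTiter-Fluor after 30 min at 37 C/5% CO2. Preceded by 17.5 h treatment of PGC/ERR cells with DMSO-dissolved compounds, added 6 h post-seeding.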

Experiment [12] can be described thus: qHTS assay to identify small molecule antagonists of the estrogen related receptor signaling pathway with the pleiotropic PPARgamma coactivator (PGC) from Tox21 10K library (AID 1224841; call rule not given here; note: series mostly up to about 92 µM; actives are mostly falling curves and most rising ones were filed inactive; nearly all actives have a fitted effect of over 50% in size). In short, it runs like this:
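One-Glo luminescence, measured after half an hour at room temperature, quantified reporter output of PGC/ERR cells. These had been plated at 2,000 per well, incubated 6 h, dosed with compounds in DMSO, then kept 18 h at 37 C.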

Experiment [13] is described as follows: qHTS assay to identify small molecule agonists of the estrogen related receptor signaling pathway with the pleiotropic PPARgamma coactivator (PGC) from Tox21 10K library (AID 1224842). Note: nearly all actives have a fitted effect of over 15% in size. In outline:
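PGC/ERR reporter cell line, 2,000 cells per well, incubated 6 h at 37 C before 23 nL compound in DMSO was added. After 18 h at 37 C, One-Glo luminescence read following 30 min at room temperature.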

Inconclusive results are not listed. Calls of active or inactive are those of the source. Unless noted, calls come from the whole dose curve; as a rule, active = well fitted curve in the direction sought with a large enough effect in the repeat runs; inconclusive = weak or mixed curves; inactive = no such curve, though single readings can be large; an effect the other way counts as inactive or inconclusive.

Chain of Luciferin 4-monooxygenase (Photinus pyralis) (P08659 whole entry, looked up): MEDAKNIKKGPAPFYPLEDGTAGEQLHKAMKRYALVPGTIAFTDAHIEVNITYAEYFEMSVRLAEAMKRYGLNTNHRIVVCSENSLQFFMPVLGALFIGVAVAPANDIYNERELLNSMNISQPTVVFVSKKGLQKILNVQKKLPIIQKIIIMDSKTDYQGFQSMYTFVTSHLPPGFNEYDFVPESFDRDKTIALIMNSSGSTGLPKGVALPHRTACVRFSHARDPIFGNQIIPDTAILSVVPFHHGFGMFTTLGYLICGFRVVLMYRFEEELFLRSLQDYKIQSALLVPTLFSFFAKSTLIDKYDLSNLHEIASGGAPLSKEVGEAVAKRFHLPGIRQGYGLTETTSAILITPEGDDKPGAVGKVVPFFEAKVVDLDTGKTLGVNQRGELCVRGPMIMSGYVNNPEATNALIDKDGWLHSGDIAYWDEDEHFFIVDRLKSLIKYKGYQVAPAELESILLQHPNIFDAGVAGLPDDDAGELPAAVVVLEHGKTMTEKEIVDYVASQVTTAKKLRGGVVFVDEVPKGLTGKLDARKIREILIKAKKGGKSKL
Chain of Nuclear receptor subfamily 1 group I member 3 (Homo sapiens) (Q14994 whole entry, looked up): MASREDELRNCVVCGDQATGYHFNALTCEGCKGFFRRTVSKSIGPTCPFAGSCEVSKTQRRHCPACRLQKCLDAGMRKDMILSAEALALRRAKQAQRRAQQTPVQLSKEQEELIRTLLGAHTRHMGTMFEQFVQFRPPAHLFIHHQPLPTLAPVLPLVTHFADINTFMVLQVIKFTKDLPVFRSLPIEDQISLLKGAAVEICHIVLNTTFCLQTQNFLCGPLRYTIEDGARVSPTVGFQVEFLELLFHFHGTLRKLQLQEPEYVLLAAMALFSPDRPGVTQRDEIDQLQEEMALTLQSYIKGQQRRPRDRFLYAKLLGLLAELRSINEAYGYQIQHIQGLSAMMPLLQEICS

As for `CC(C)(O)C#CC(C)(C)O`, the Potency entry in experiment [1], in experiment [3], in experiment [4], in experiment [5], in experiment [6] and in experiment [7] was “inactive” in each case. Also, the Potency result in experiment [8], in [9], in [10], in [11] and in experiment [12] was “inactive” each time. Further, the compound was called inactive in [2] and in [13].
Turning to `C=C[Si](OC(=C)C)(OC(=C)C)OC(=C)C`, the Potency result in [1], in experiment [3], in [4], in [5], in experiment [6] and in experiment [7] was “inactive” in each case. Moreover, the Potency result in experiment [8], in experiment [9], in [10], in [11] and in [12] was “inactive” throughout. Moreover, the call in [2] and in experiment [13] was inactive.
In the case of `CC(C)OC(=O)c1ccccc1`, the Potency result in experiment [1], in [3], in experiment [4], in [5], in experiment [6] and in [7] was “inactive” in each case. Also, the Potency result in [8], in [9], in [10], in experiment [11] and in [12] was “inactive” throughout. Moreover, the result in experiment [2] and in experiment [13] was inactive.
Consider `ClC(Cl)(Br)Br`, for which the Potency entry in experiment [1], in [3], in experiment [4], in [5], in [6] and in [7] was “inactive” throughout. For the same compound, the Potency result in [8], in experiment [9], in experiment [10], in experiment [11] and in [12] was “inactive” throughout. In addition, the compound was called inactive in experiment [2] and in [13].
As to `NC(=O)Nc1ccccc1`, the Potency result in [1], in [3], in [4], in experiment [5], in experiment [6] and in experiment [7] was “inactive” throughout. The Potency entry in experiment [8], in [9], in experiment [10], in experiment [11] and in experiment [12] was “inactive” throughout. The result in experiment [2] and in experiment [13] was inactive.
Consider `CC(C)NC(=O)NC(C)C`, for which the Potency result in experiment [1], in experiment [3], in [5], in experiment [6], in experiment [7] and in [8] was “inactive” throughout. Moreover, the Potency result in [9], in experiment [10], in experiment [11] and in [12] was “inactive” in each case. The call in [2] and in experiment [13] was inactive. Also, the Potency in [4] was 969 nM (active).
Turning to `CN1N=C(C(N)=O)CCC1=O`, the Potency result in experiment [1], in experiment [3], in [4], in experiment [5], in experiment [6] and in [7] was “inactive” throughout. The Potency entry in experiment [8], in [9], in experiment [10], in [11] and in experiment [12] was “inactive” in each case. Besides, in experiment [2], the call was inactive.
As to `OCCCC1CCCCC1`, the Potency entry in experiment [1], in experiment [3], in experiment [4], in experiment [5], in [6] and in [7] was “inactive” in each case. For the same compound, the Potency entry in experiment [8], in experiment [9], in experiment [10], in experiment [11] and in [12] was “inactive” in each case. Further, the outcome in experiment [2] and in experiment [13] was inactive.
`CN(C)CCCNCCCN(C)C`: the Potency entry in [1], in experiment [3], in experiment [4], in [5], in experiment [7] and in experiment [8] was “inactive” in each case. Moreover, the Potency result in [9], in [10], in experiment [11] and in experiment [12] was “inactive” in each case. Moreover, the compound was called inactive in experiment [2] and in [13].
For `NC(=O)COCCN1CCN(C(c2ccccc2)c2ccc(Cl)cc2)CC1` (stereo unspecified), the Potency result in experiment [1], in [3], in experiment [4], in experiment [5], in [6] and in [7] was “inactive” each time. The Potency result in experiment [8], in experiment [9], in experiment [10], in experiment [11] and in experiment [12] was “inactive” each time. The result in experiment [2] and in [13] was inactive.
As for `COC(=O)CC(C)=O`, the Potency entry in [1], in experiment [3], in experiment [4], in experiment [5], in experiment [6] and in experiment [7] was “inactive” throughout. The Potency result in experiment [8], in experiment [9], in [10], in experiment [11] and in experiment [12] was “inactive” in each case. For the same compound, the outcome in experiment [2] and in [13] was inactive.
